An excerpt weighted towards active compounds, which were near 19% of everything screened.
HT1080-NT tox: kills 2HG-producing HT-1080-NT fibrosarcoma cells; HT-1080-NT fibrosarcoma viability, CellTiter-Glo ATP luminescence, 48 h; Potency, µM (doses to about 46.1 µM), without a hit: at the highest dose activity, negative = less viability, actives largely listed as cytotoxic; 1.6% of 360,000 active; AID 686970;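 also: NT is the 2HG producing partner of a matched IDH1 knockdown line; potency is read from the fitted curve at half-maximal effect; 0% = DMSO-treated cells and -100% = media-only wells without cells; nearly all actives have a fitted effect of over 55% in size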
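Read-out is CellTiter-Glo luminescence after 10 minutes at room temperature, following 48 hours' compound treatment of HT-1080-NT cells (750 cells/well, RPMI, 5% FBS, 37 degrees C).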
uPA surface inh: blocks generation of uPA at the cell surface; cell surface uPA generation assay, qHTS; Potency, µM (top dose mostly 38.3 µM), for the others: at the top dose activity change, negative = inhibition, most hits filed as inhibitors; 0.31% of 330,000 active; AID 540303; active = well fitted inhibition curve with a large enough effect; inconclusive = small, poorly fitted or top-dose-only effect; inactive = no such curve, though single readings can be large or run the other way; tested in mouse RAW 264.7 cells; also: potency is read from the fitted curve at half-maximal effect; nearly all actives have a fitted effect of over 55% in size
TDP1 cell CPT: DT40-hTDP1 cell growth loss with CPT; chicken DT40 Tdp1-/-;hTDP1 cells + 20 nM CPT, ATP luminescence, 48 h; Potency, µM (highest dose often 46.2 µM), without a hit: top-dose activity change, negative = growth inhibition, actives largely listed as inhibitors; 12% of 420,000 active; also: potency is read from the fitted curve at half-maximal effect; nearly all actives have a fitted effect of over 55% in size
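Cell growth measured by CellTiter-Glo luminescence after a minimum 48 h, 37 C compound exposure with 20 nM CPT in Tdp1-knockout DT40 cells stably expressing hTDP1, seeded 400/well; qHTS titration format.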
DT40 TDP1 no CPT: qHTS for Inhibitors of human tyrosyl-DNA phosphodiesterase 1 (TDP1): qHTS in cells in absence of CPT; 15% of 420,000 active; DT40 Tdp1-/- hTDP1 cells, no CPT, ATP luminescence, 48 h; Potency, µM (titrated, usually from 46.2 µM), without a hit: at the highest dose activity change, negative = growth inhibition, actives largely listed as inhibitors; also: potency is read from the fitted curve at half-maximal effect; nearly all actives have a fitted effect of over 55% in size
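Stably hTDP1-transfected Tdp1-null chicken DT40 cells were treated with library compounds minus camptothecin and grown for at least 48 hr at 37 °C, after which cellular ATP was quantified by luminescence.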
HT1080 IDH1KD tx: toxicity to HT-1080 IDH1 knockdown cells (counter line); HT-1080 IDH1 knockdown viability, ATP luminescence, 48 h; Potency, µM (series often up to 46.1 µM), inactives show top-dose activity, negative = toxicity, hits mostly cytotoxic; 2% of 360,000 active;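 also: potency is read from the fitted curve at half-maximal effect; 0% = DMSO wells and -100% = cell-free medium wells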
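CellTiter-Glo luminescence after 48 h compound exposure at 37 degrees C of IDH1-knockdown HT-1080 cells in 5% FBS RPMI. %Activity scaled between DMSO wells and cell-free media wells, with curves fitted and assigned curve classes.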
IL1B secr inh: inhibitors of inflammasome signaling (IL-1 beta secretion). THP-1 LPS/ATP IL-1B secretion, AlphaLISA, 16 h; stronger effect = lower value. activity change, % at 57.5 µM. 4.7% of 360,000 active. AID 743279; in the data active = activity change below about -50%; inconclusive = mostly about -30% to -49%
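THP-1 cells pretreated 1 hr with compounds (up to 57.5 uM final), then stimulated with LPS (250 ng/mL final) plus ATP (1.25 mM final); secreted IL-1B measured by AlphaLISA after 16 hr, decreased signal indicating inhibition.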
Numbers without * were called inactive; ? = inconclusive; · = no result given; [ ] = remark or other dose. Unless noted, calls follow the shape of the dose curve; as a rule, active = well fitted curve in the direction sought with a large enough effect; inconclusive = small, poorly fitted or top-dose-only effect, or another doubt; inactive = no such curve, though single readings can be large; an effect the other way counts as inactive or inconclusive. Unless noted, % is scaled to controls: 0 for no effect and ±100 for the full control effect.

SMILES	HT1080-NT tox	uPA surface inh	TDP1 cell CPT	DT40 TDP1 no CPT	HT1080 IDH1KD tx	IL1B secr inh
Cc1ccc(NC(=O)C2CCN(C(=O)N3CCOc4ccccc43)CC2)cc1	-1%	7%	?	?	-4%	-13
CCCOc1ccc(/C=C/C(=O)O)cc1OC	-7%	-8%	0%	-7%	-2%	35
O=c1cc(-c2ccc(O)cc2)oc2cc(OC3OC(CO)C(O)C(O)[C@H]3O[C@@H]3OC[C@@](O)(CO)C3O)cc(O)c12 (some centres not stated)	·	·	8%	-1%	·	·
COc1cccc(OCC(=O)NNC(=O)C(=O)Nc2cccc(C)c2)c1	-1%	11%	?	-8%	-1%	?
Cc1c(C=C(C#N)c2ccc([N+](=O)[O-])cc2)c(=O)n(-c2ccccc2)n1C	0%	1%	?	?	-2%	-6
Cc1noc(C)c1S(=O)(=O)NCCc1csc2nc(-c3ccc(F)cc3)nn12	·	·	18µM*	23µM*	·	·
COc1ccc(NCc2nn(CC(=O)c3ccc(Br)cc3)c3[n+]2CCCCC3)cc1	15%	3%	?	16µM*	-2%	?
c1ccc(OCCNc2nc(NCC3CC3)nc3cc(-c4ccccc4)sc23)cc1	15µM*	·	5.8µM*	5.8µM*	?	-106*
CC1(C(=O)Nc2ccc3c(c2)OCO3)CCN1C(=O)Cc1ccc(-c2ccccc2)cc1 (configuration not stated)	?	·	7.3µM*	4.6µM*	?	-28
COc1ccc(C(=O)N/N=C/c2cc3ccccc3[nH]c2=S)cc1	-25%	-2%	1.5µM*	1.5µM*	?	8
O=C(COc1ccccc1Cl)NCCNC(=O)c1cnccn1	15%	4%	6%	9%	13%	0
CCOC(=O)c1c(-c2ccc(OC)cc2)oc2c1C(OC(C)=O)CCC2 (configuration not stated)	17%	·	?	21µM*	7%	-2
Cc1cc(C)nc(NC(=NCCc2c[nH]c3ccccc23)NC(=O)c2ccco2)n1	-12%	-2%	21µM*	10µM*	-16%	-28
Cc1ccnc(S(=O)(=O)Cc2ccc([N+](=O)[O-])cc2)n1	23%	-13%	4%	?	9%	2
CN(C(=O)Cc1c(C(=O)O)n(C)c2ccccc12)c1ccc(F)cc1	8%	0%	5%	4%	23%	39
COc1ccc(C(C)(C)NC(=O)C2CCC(=O)N(C3CCCC3)C2)cc1OC (configuration not stated)	0%	0%	8%	-3%	13%	0
COc1ccc(CC(=O)Nc2sc3c(c2C(N)=O)CCCC3)cc1OC	-8%	-1%	?	18µM*	0%	-2
O=C(CN1CCN(c2ncc(C(F)(F)F)cc2Cl)CC1)N1CCN(c2ncc(C(F)(F)F)cc2Cl)CC1	-3%	3%	18µM*	16µM*	-19%	1
Cc1cc(C)n(-c2nc3ccccc3nc2N2CCN(S(=O)(=O)c3ccc4ccccc4c3)CC2)n1	18%	·	?	14µM*	1%	-13
O=C(CCn1cnc(-c2ccccc2)c1-c1ccccc1)N/N=C/c1ccccc1O	13µM*	?	5.2µM*	4.6µM*	15µM*	230
CCOC(=O)c1sc(N(Cc2ccccc2)C(=O)CCl)nc1C	?	-2%	?	21µM*	18µM*	-101*
COc1ccccc1/C=C/C(=O)Nc1ccc2c(c1)CCC2	-3%	2%	-27%	12µM*	-2%	?
CC1(C)Cc2cccc(OCC(=O)Nc3ccccc3F)c2O1	15%	-13%	?	?	-2%	17
COc1ccc(CCn2c(O)cc3nn(-c4nc5ccccc5s4)c(=O)c-3c2C)cc1	-10%	5%	-26%	16µM*	-3%	·
COc1cccc(N2CCN(CC(=O)Nc3ccccc3C(=O)NCCc3ccccc3)CC2)c1	-9%	9%	21µM*	18µM*	-8%	?
SMILES	HT1080-NT tox	uPA surface inh	TDP1 cell CPT	DT40 TDP1 no CPT	HT1080 IDH1KD tx	IL1B secr inh
COc1ccc(NC(=O)CSc2nc(O)c(C/C=C/c3ccccc3)c(=O)[nH]2)cc1	·	·	-2%	-28%	·	·
CN(C(=O)CN1C(=O)/C(=C/c2ccc(F)cc2)SC1=S)C1CCS(=O)(=O)C1 (configuration not stated)	-3%	-3%	?	?	5%	-2
COC(=O)c1ccc(N2CCCCC2)c(NC(=O)c2ccco2)c1	-8%	-10%	?	23µM*	-1%	-2
CCN(CC(=O)NCc1ccc(Cl)cc1)C(=O)CSc1ccccc1F	-4%	-2%	-28%	?	0%	10
Cc1cnc(NC(=O)NCC2CCCC(CNC(=O)Nc3ncc(C)s3)C2)s1 (configuration not stated)	?	-3%	?	?	?	-98*
CC(=O)Nc1ccc(S(=O)(=O)NN=c2sc3ccccc3n2C)cc1N	4%	·	-16%	?	3%	33
COc1cccc(C2=CC(c3ccccc3F)n3ncc(C(=O)Nc4ccc(C)cc4)c3N2)c1 (configuration not stated)	·	·	?	16µM*	·	·
Cn1cc(/C=C/c2ccnc3ccccc23)c2ccccc21	·	·	?	11µM*	·	·
CCCCCC(=O)N1C[C@@H](n2cc(-c3ccc(F)cc3)nn2)[C@H](O)C[C@@H]1c1ccc(C)cc1	-23%	·	13µM*	8.2µM*	?	-20
COc1cc(CN(C)C(=O)C2CCN(S(=O)(=O)c3cccs3)CC2)ccc1OC(F)F	5%[9.24 µM]	3%	?	?	-10%	5
Cn1c(-c2ccccc2)cnc1NCc1ccccc1	-8%	?	?	?	-13%	-1
Cc1cccc(C(c2sc3nc(-c4ccco4)nn3c2O)N2CCN(c3ccccc3)CC2)c1 (configuration not stated)	·	·	?	-22%	·	·

Compound activity: PubChem BioAssay, National Center for Advancing Translational Sciences (NCATS)
